# Experimental data published in the supplement of paper PMC8975748.
# Where a name gives a salt, the structure may show the parent alone.
# System: Saccharomyces cerevisiae BY4741 SeMeCo community
# Test: z-score of subpopulation abundance vs DMSO median, subpopulation auxotrophic for LM; higher = larger share of this subpopulation than in DMSO controls
# Settings: 10 µM; 24 h; SM minimal medium; subpopulation (auxotrophy): LM
# Method: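 Fluorescent four-plasmid SeMeCo (self-establishing metabolically cooperating S. cerevisiae BY4741 community; plasmids pH-mRuby2, pL-mWasabi, pU-eCFP, pM-TagRFP657) was grown 24 h in minimal SM medium with each Selleck FDA-approved drug at 10 µM in 384-well plates. Cells were fixed and imaged by high-content confocal microscopy. For each auxotrophic subpopulation (and the prototroph), a z-score gives the deviation from the DMSO vehicle-control population median.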
row,SMILES,z-score of subpopulation abundance
1,CN1CCN(CC(=O)N2c3ccccc3C(=O)Nc3cccnc32)CC1 [Pirenzepine dihydrochloride],-0.32
2,CCOC(=O)C1=C[C@]2(CC)CCCN3CCc4c(n1c1ccccc41)[C@@H]32 [Vinpocetine],0.73
3,C=CCCCCCCCCC(=O)[O-].C=CCCCCCCCCC(=O)[O-].[Zn+2] [Zinc Undecylenate],-2.11
4,CC1(C)S[C@@H]2[C@H](NC(=O)Cc3ccccc3)C(=O)N2[C@H]1C(=O)O.CCN(CC)CCOC(=O)c1ccc(N)cc1 [Penicillin G Procaine],1
5,CNCCCN1c2ccccc2CCc2ccccc21 [Desipramine Hydrochloride],0.26
6,COc1ccc(CCN(C)CCCC(C#N)(c2ccc(OC)c(OC)c2)C(C)C)cc1OC (stereo not given) [Verapamil HCl],0
7,CCOc1ccc2ccccc2c1C(=O)N[C@@H]1C(=O)N2[C@@H]1SC(C)(C)[C@@H]2C(=O)O [Nafcillin Sodium],0.39
8,CN(CCN1CCC(OC(=O)Nc2ccccc2-c2ccccc2)CC1)C(=O)c1ccc(CN2CCC(C(N)=O)CC2)cc1 [Revefenacin],0.16
9,CCCNC(C)C(=O)Nc1ccccc1C (stereo not given) [Prilocaine],-0.18
10,CN(C)CCC[C@@]1(c2ccc(F)cc2)OCc2cc(C#N)ccc21 [Escitalopram Oxalate],0.48
11,O=C(c1ccccc1)c1ccc2n1CCC2C(=O)O (stereo not given) [Ketorolac],0.62
12,O=C(Nc1cc(Cl)cc(Cl)c1O)c1c(O)c(Cl)cc(Cl)c1Cl [Oxyclozanide],-0.51
13,Cn1cc(C(=O)[C@@H]2CCc3[nH]cnc3C2)c2ccccc21 [Ramosetron Hydrochloride],0.12
14,Cc1nc2n(c(=O)c1CCN1CCC(c3noc4cc(F)ccc34)CC1)CCCC2O (stereo not given) [Paliperidone],-0.14
15,CCCSc1ccc2[nH]c(NC(=O)OC)nc2c1 [Albendazole],0.33
16,C[C@H]1COc2c(N3CCN(C)CC3)c(F)cc3c(=O)c(C(=O)O)cn1c23 [Levofloxacin],-0.53
17,NC(CO)(CO)CO [Trometamol],-0.62
18,CCCCCCCN(CC)CCCC(O)c1ccc(NS(C)(=O)=O)cc1 (stereo not given) [Ibutilide Fumarate],-0.88
19,CO/N=C(\C(=O)N[C@@H]1C(=O)N2C(C(=O)[O-])=C(C[n+]3cccc4c3CCC4)CS[C@H]12)c1csc(N)n1 [Cefpirome sulfate],0.27
20,CC[C@H](C)C[C@H](C)CCCCCCCCC(=O)N[C@H]1C[C@@H](O)[C@@H](NCCN)NC(=O)[C@@H]2[C@@H](O)CCN2C(=O)[C@H]([C@H](O)CCN)NC(=O)[C@H]([C@H](O)[C@@H](O)c2ccc(O)cc2)NC(=O)[C@@H]2C[C@@H](O)CN2C(=O)[C@H]([C@@H](C)O)NC1=O [Caspofungin Acetate],1.23

row,SMILES,z-score of subpopulation abundance
1,N[C@@H]1CCCCN(c2c(F)cc3c(=O)c(C(=O)O)cn(C4CC4)c3c2Cl)C1 [Besifloxacin HCl],0.38
2,CCOc1cc(N)c(Cl)cc1C(=O)NCC1CN(Cc2ccc(F)cc2)CCO1 (stereo not given) [Mosapride],-0.41
3,CCOC(=O)C1=C(COCCN)NC(C)=C(C(=O)OC)C1c1ccccc1Cl (stereo not given) [Amlodipine],8.35
4,CN(C)CCCN1c2ccccc2Sc2ccc(Cl)cc21 [Chlorpromazine HCl],0.96
5,O=C(O)CCCCCCCC(=O)O [Azelaic acid],0.3
6,O=C(O)c1cccnc1Nc1cccc(C(F)(F)F)c1 [Niflumic acid],-0.15
7,CCOc1cc(N)c(Cl)cc1C(=O)NCC1CN(Cc2ccc(F)cc2)CCO1 (stereo not given) [Mosapride Citrate],-0.05
8,OCCN1CCN(CC/C=C2/c3ccccc3Sc3ccc(C(F)(F)F)cc32)CC1 [Flupenthixol dihydrochloride],0.75
9,CN[C@@H]1[C@@H](O[C@H]2O[C@H](CO)[C@@H](N)[C@H](O)[C@H]2O)OC2C[C@@H](N)[C@@H](O[C@H]3[C@H](O)[C@@H](O)[C@H](N)C[C@@H]3N)OC2[C@@H]1O (stereo not given in full) [Apramycin Sulfate],0.1
10,COc1ccc(CNc2nc(N3CCC[C@H]3CO)ncc2C(=O)NCc2ncccn2)cc1Cl [Avanafil],-0.5
11,Cc1nnc(NS(=O)(=O)c2ccc(N)cc2)s1 [Sulfamethizole],-0.01
12,Cc1cccc(C)c1NC(=O)C1CCCCN1C (stereo not given) [Mepivacaine HCl],-0.76
13,Cc1cccc(C)c1OCC(C)N (stereo not given) [Mexiletine HCl],-0.69
14,Cc1nc(C)c(Cl)c(O)c1Cl [Clopidol],-0.19
15,CC(C)N1CCN(c2ccc(OCC3COC(Cn4cncn4)(c4ccc(Cl)cc4Cl)O3)cc2)CC1 (stereo not given) [Terconazole],-0.49
16,CC1(C)S[C@@H]2[C@H](NC(=O)C(C(=O)O)c3ccccc3)C(=O)N2[C@H]1C(=O)O (stereo not given in full) [Carbenicillin disodium],-0.02
17,CN1[C@@H](CC(=O)c2ccccc2)CCC[C@H]1C[C@H](O)c1ccccc1 [Lobeline hydrochloride],-0.29
18,CCC(=O)NS(=O)(=O)c1ccc(-c2c(-c3ccccc3)noc2C)cc1 [Parecoxib Sodium],1
19,c1cnc(N2CCN(Cc3ccc4c(c3)OCO4)CC2)nc1 [Piribedil],0.32
20,CN[C@@H]1[C@H](O[C@H]2[C@H](O[C@H]3[C@H](O)[C@@H](O)[C@H](NC(=N)N)[C@@H](O)[C@@H]3NC(=N)N)O[C@@H](C)[C@]2(O)CO)O[C@@H](CO)[C@H](O)[C@H]1O [Dihydrostreptomycin sulfate],-0.32
